Values joined by “and” are separate entries in the source; they are usually repeats but may differ in a detail not shown here. Equal entries are not always repeated. Results filed as inconclusive are left out. A call without a number means that no potency is given here. Some structures have more than one record in an assay (separate samples or runs), and their calls can disagree. Active and inactive are the calls of the source. Unless noted, calls follow the shape of the dose curve; as a rule, active = well fitted curve in the direction sought with a large enough effect in the repeat runs; inconclusive = weak or mixed curves; inactive = no such curve, though single readings can be large; an effect the other way counts as inactive or inconclusive.
What was measured:
[1] = qHTS assay to identify small molecule antagonists of the vitamin D receptor (VDR) signaling pathway - cell viability counter screen (AID 743225); also: nearly all actives have a fitted effect of over 50% in size
In short: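 Compounds were pinned onto VDR-bla HEK 293T cells together with 1-alpha,25-dihydroxyvitamin D3 at 3 nM final. After 16 h at 37C and 5% CO2 plus the reporter readout, cell viability was measured by CellTiter-Glo luminescence (30 min, room temperature).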

[2] = qHTS assay to identify small molecule agonists of the NFkB signaling pathway (AID 1159509; active = well fitted curve in the direction sought with a large enough effect in the signal ratio in the repeat runs, not every such curve was filed as active; the % refers to the signal ratio; also: series mostly up to about 61 µM)
In short: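 Beta-lactamase reporter assay run in quantitative high-throughput format on an NF-kB-responsive ME-180 line, with 5 hr compound treatment and a FRET-based blue/green fluorescence readout.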

[3] = qHTS assay to identify small molecule agonists of the NFkB signaling pathway - cell viability counter screen (AID 1159515; calls by dose curve; also: series mostly up to about 61 µM; nearly all actives have a fitted effect of over 55% in size)
In short: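 Cells are seeded (2,000 NFkB-bla ME-180 per well), rested overnight, and dosed with DMSO-dissolved compounds for 5 hr at 37 C. Viability is then read by CellTiter-Glo luminescence after 30 min at room temperature.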

[4] = qHTS assay to identify small molecule agonists of the endoplasmic reticulum stress response signaling pathway (AID 1159516; active = well fitted activation curve with a large enough effect in the signal ratio in the repeat runs, not every such curve was filed as active; the % refers to the signal ratio)
In short: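 Cells are seeded at 1,500 per well and incubated overnight. Compounds in DMSO are added for 5 hr at 37 C, then beta-lactamase FRET substrate for 2 hr at room temperature, and fluorescence at 460 and 530 nm is measured.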

[5] = qHTS assay to identify small molecule agonists of the endoplasmic reticulum stress response signaling pathway - cell viability counter screen (AID 1159517; calls by dose curve;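 also: HeLa cells carrying an ER stress response element beta-lactamase reporter; series mostly up to about 61 µM; nearly all actives have a fitted effect of over 50% in size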)
In short: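 Cytotoxicity of test compounds toward ESRE-bla HeLa cells was assessed after 5 hr exposure. The luminescent CellTiter-Glo signal was measured 30 min after reagent addition.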

[6] = qHTS assay to identify small molecule antagonists of the retinoid-related orphan receptor gamma (ROR-gamma) signaling pathway - cell viability counter screen (AID 1159520); also: nearly all actives have a fitted effect of over 50% in size
In short: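 Tet-on ROR gamma CHO cells (1,000/well) were plated 4 hr, given compounds in DMSO for 2 hr at 37 C, then induced with 1 uM final doxycycline for 16 hr. Viability was read as ATP by CellTiter-Glo luminescence after 30 min.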

[7] = molecular target: Nuclear receptor ROR-gamma (Homo sapiens) (UniProt P51449); assay: qHTS assay to identify small molecule antagonists of the retinoid-related orphan receptor gamma (ROR-gamma) signaling pathway (AID 1159521; also: nearly all actives have a fitted effect of over 50% in size; also: potency is read from the fitted curve at half-maximal effect)
In short: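 Test compounds were applied to Tet-on RORγ CHO cells 2 h ahead of doxycycline hyclate (1 uM final). Luciferase reporter activity was quantified by luminescence after 16 h at 37 C and 5% CO2.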

[8] = qHTS assay to identify small molecule agonists of the AP-1 signaling pathway - cell viability counter screen (AID 1159525; calls by dose curve; also: nearly all actives have a fitted effect of over 55% in size)
In short: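 Each titration point was normalised to DMSO and tetra n-octyl ammonium bromide controls. The read was Cell Titer Glo luminescence after 30 min at RT, following 5 h compound exposure of ME-180 AP-1-bla cells at 37 °C.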

[9] = qHTS assay to identify small molecule agonists of the AP-1 signaling pathway (AID 1159526; calls by dose curve)
[10] = qHTS assay to identify small molecule agonists of the RXR signaling pathway - cell viability counter screen (AID 1159529); also: nearly all actives have a fitted effect of over 50% in size; also: potency is read from the fitted curve at half-maximal effect
In short: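 Compounds dissolved in DMSO were pinned onto HEK 293T cells carrying a beta-lactamase reporter under RXR-alpha control and incubated 16 hr. Cytotoxicity was then quantified by CellTiter-Glo luminescence.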

[11] = qHTS assay to identify small molecule antagonists of the retinoid acid receptor (RAR) signaling pathway - cell viability counter screen (AID 1159551); also: nearly all actives have a fitted effect of over 35% in size
In short: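 Cells (C3RL4) are plated, incubated overnight, dosed with compound in DMSO, then given retinol at 1 uM final. After 6 h at 37 C, CellTiter-Glo is added and luminescence read following 30 min at room temperature.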

[12] = qHTS assay to identify small molecule antagonists of the retinoic acid receptor (RAR) signaling pathway (AID 1159552; also: nearly all actives have a fitted effect of over 50% in size)
In short: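 Test chemicals and DMSO controls were pin-transferred onto C3RL4 cells a day after seeding; retinol (1 uM final) followed at once. Luminescent reporter output was quantified after 6 hr of co-incubation and 30 min with detection reagent.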

[13] = qHTS assay to identify small molecule agonists of the retinoic acid receptor (RAR) signaling pathway (AID 1159553); also: potency is read from the fitted curve at half-maximal effect
In short: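 Seed C3RL4 reporter cells at 1,000 per well and incubate overnight at 37 C. Add compounds in DMSO, incubate 6 hr. Add luciferase reagent, wait 30 min at room temperature, read luminescence.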

[14] = molecular target: Retinoic acid receptor RXR-alpha (Homo sapiens) (UniProt P19793); assay: qHTS assay to identify small molecule agonists of the RXR signaling pathway (AID 1159527; calls by dose curve; also: nearly all actives have a fitted effect of over 35% in size; also: potency is read from the fitted curve at half-maximal effect)
In short: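 Using 9-cis retinoic acid as the reference agonist, chemicals were tested in HEK 293T cells […] for 16 hr; substrate loading lasted 2 hr at room temperature.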

Retinoic acid receptor RXR-alpha (Homo sapiens), sequence (P19793 whole entry, looked up): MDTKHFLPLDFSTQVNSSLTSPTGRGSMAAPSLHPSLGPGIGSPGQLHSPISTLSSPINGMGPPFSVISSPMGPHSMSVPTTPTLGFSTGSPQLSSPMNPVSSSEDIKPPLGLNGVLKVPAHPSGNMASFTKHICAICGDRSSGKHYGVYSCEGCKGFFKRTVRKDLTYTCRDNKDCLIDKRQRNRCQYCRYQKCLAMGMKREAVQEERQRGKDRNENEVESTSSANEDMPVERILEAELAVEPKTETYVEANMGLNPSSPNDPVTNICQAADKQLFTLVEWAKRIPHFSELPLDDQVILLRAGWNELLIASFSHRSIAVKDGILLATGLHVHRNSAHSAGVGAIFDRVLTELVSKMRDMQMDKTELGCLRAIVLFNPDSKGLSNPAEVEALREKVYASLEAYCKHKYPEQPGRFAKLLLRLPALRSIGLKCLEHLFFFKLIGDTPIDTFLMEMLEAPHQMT

SMILES	Potency [1]	outcome [2]	outcome [3]	outcome [4]	Potency [5]	Potency [6]	Potency [7]	Potency [8]	outcome [9]	Potency [10]	Potency [11]	Potency [12]	Potency [13]	Potency [14]
CCN(CCO)CCO	inactive	inactive	inactive	inactive	inactive	inactive	inactive	inactive	inactive	inactive	inactive	inactive	inactive	
CCCCCCCCSC(=O)Oc1cc(Cl)nnc1-c1ccccc1	inactive	inactive	inactive	inactive	inactive	inactive	inactive	inactive	inactive	inactive	inactive	inactive	inactive	
C=C(Cl)CCl	inactive	inactive	inactive	inactive	inactive	inactive	inactive	inactive	inactive		inactive	inactive	inactive	inactive
C[C@H](CN1CCOCC1)C(C(=O)N1CCCC1)(c1ccccc1)c1ccccc1	inactive	inactive	inactive	inactive	inactive	inactive	inactive	inactive	inactive	inactive	inactive		inactive	
CCC(C(N)=O)N1CCCC1=O (stereo not given)	inactive	inactive	inactive	inactive	inactive	inactive	inactive	inactive	inactive		inactive	inactive	inactive	inactive
O=C(Cl)OCc1ccccc1	inactive	inactive	inactive	inactive	inactive	inactive	inactive	inactive	inactive		inactive	inactive	inactive	inactive
CCCOc1nn(C(=O)NS(=O)(=O)c2ccccc2C(=O)OC)c(=O)n1C	inactive	inactive	inactive	inactive	inactive	inactive	inactive	inactive	inactive		inactive	inactive	inactive	inactive
CC[C@H](O)C(C[C@H](C)N(C)C)(c1ccccc1)c1ccccc1	inactive	inactive	inactive	inactive	inactive	inactive	inactive	inactive	inactive	inactive		inactive		inactive
C=CC1(C)OC(=O)N(c2cc(Cl)cc(Cl)c2)C1=O (stereo not given)	inactive	inactive	inactive	inactive	inactive	inactive	43 µM (active) and inactive	inactive	inactive	34.5 µM (active) and inactive	inactive			
CCC1(CC)C(=O)C=CNC1=O	inactive	inactive	inactive	inactive	inactive	inactive	inactive	inactive	inactive	inactive		inactive	inactive	inactive
CCSC(=O)Cl	inactive	inactive	inactive	inactive	inactive	inactive	inactive	inactive	inactive	inactive	inactive	inactive	inactive	
CC(C)(C)c1cc(O)ccc1O	inactive	inactive	inactive	inactive	inactive	inactive	13.7 µM (active) and 24.3 µM (active)			21.9 µM (active) and 24.5 µM (active)		inactive	inactive	
C#CCOC(=O)/C=C(C)/C=C/CC(C)CCCC(C)C (stereo not given)	inactive	inactive	inactive	inactive		inactive	inactive	inactive	inactive	inactive	inactive		inactive	49 µM (active)
CC(C)(O)C(Cl)(Cl)Cl	inactive	inactive	inactive	inactive	inactive	inactive	inactive		inactive	inactive	inactive	inactive	inactive	
CON(C)C(=O)Nc1ccc(Br)c(Cl)c1		inactive	inactive	inactive	inactive	inactive	inactive	inactive	inactive	inactive		inactive	21.7 µM (active)	
Oc1ccc2c3c1O[C@H]1[C@@H](O)C=C[C@H]4[C@@H](C2)NCC[C@@]341	inactive	inactive	inactive	inactive		inactive	inactive	inactive	inactive				inactive	inactive
COP(=O)(O)OC	inactive	inactive	inactive	inactive	inactive	inactive	inactive		inactive	inactive	inactive	inactive	inactive	
O=C(NC(=O)c1c(F)cccc1F)Nc1cc(Cl)c(F)c(Cl)c1F		inactive	inactive	inactive		inactive	inactive	inactive	inactive	inactive	inactive	inactive	inactive	inactive
CCOP(=O)(CN(CCO)CCO)OCC	inactive	inactive	inactive	inactive		inactive	inactive	inactive	inactive	inactive	inactive	inactive	inactive	inactive
CCOP(=S)(OCC)Oc1ccc(Cl)cc1Cl	inactive	inactive	inactive	inactive	inactive	inactive	inactive		inactive	inactive	inactive	inactive	inactive	inactive
CCc1ccc(C2CCNCC2)cc1	inactive	inactive	inactive	inactive	inactive	inactive	inactive		inactive	inactive	inactive	inactive	inactive	inactive
CCN[C@@H](C)Cc1cccc(C(F)(F)F)c1	inactive	inactive	inactive	inactive		inactive	inactive	inactive	inactive	inactive	inactive	inactive	inactive	inactive

From PubChem BioAssay (Tox21)
